Read-out in assay [1]: Macrophage colony-stimulating factor (MCSF), CSF1 (gene 1435)
The assay can be described thus: BSK_hDFCGF_MCSF: BioMAP Diversity Plus: hDFCGF Assay for Macrophage colony-stimulating factor (MCSF) Biomarker Activity (AID 2283060). The conditions noted are these: primary human foreskin fibroblasts; actives raise or lower the signal. In outline: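 fibroblasts (human foreskin, primary), 24 h post-dose; M-CSF by ELISA; bidirectional fit, DMSO = baseline.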

Assay [2] is described as follows: BSK_hDFCGF_SRB: Viability Assessment in the BioMAP Diversity Plus: hDFCGF Assay (AID 2283061).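 Note: cells exposed to compound for 24 h before the read.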 The conditions noted are these: primary human foreskin fibroblasts. An outline of the steps:
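SRB-based viability read on primary human skin fibroblasts at 24 h: TCA fixation, 0.1% dye, 560 nm. Gain or loss of signal is fitted against the DMSO negative control.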

Read-out in assay [3]: TIMP metallopeptidase inhibitor 1 (TIMP1), TIMP1 (gene 7076)
The experiment in a line: BSK_hDFCGF_TIMP1: BioMAP Diversity Plus: hDFCGF Assay for TIMP metallopeptidase inhibitor 1 (TIMP1) Biomarker Activity (AID 2283062). The conditions noted are these: primary human foreskin fibroblasts; actives raise or lower the signal. In outline: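 Bidirectional curve fitting against DMSO baseline yielded this endpoint, based on ELISA detection of TIMP-1 in primary human foreskin fibroblasts exposed to compound for 24 h.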

Read-out in assay [4]: Monokine induced gamma interferon (MIG), CXCL9 (gene 4283)
The experiment in a line: BSK_hDFCGF_MIG: BioMAP Diversity Plus: hDFCGF Assay for Monokine induced gamma interferon (MIG) Biomarker Activity (AID 2283063). The conditions noted are these: primary human foreskin fibroblasts; actives raise or lower the signal. An outline of the steps: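 Endpoint derived by bidirectional fitting relative to DMSO; MIG quantified via ELISA in primary human foreskin fibroblasts harvested 24 h after dosing.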

Read-out in assay [5]: Matrix Metallopeptidase 1 (MMP1), MMP1 (gene 4312)
The experiment in a line: BSK_hDFCGF_MMP1: BioMAP Diversity Plus: hDFCGF Assay for Matrix Metallopeptidase 1 (MMP1) Biomarker Activity (AID 2283064). The conditions noted are these: primary human foreskin fibroblasts; actives raise or lower the signal. An outline of the steps:
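Primary human foreskin fibroblasts exposed to chemicals for 24 h; MMP1 measured by ELISA. Cytotoxicity tracked by SRB staining in parallel cultures; bidirectional fit relative to DMSO.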

Read-out in assay [6]: Vascular cell adhesion molecule 1 (VCAM1), VCAM1 (gene 7412)
The experiment in a line: BSK_hDFCGF_VCAM1: BioMAP Diversity Plus: hDFCGF Assay for Vascular cell adhesion molecule 1 (VCAM1) Biomarker Activity (AID 2283065).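 For AC50: VCAM-1 protein level quantified by ELISA after 24 h chemical exposure.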 The conditions noted are these: primary human foreskin fibroblasts; actives raise or lower the signal. In outline:
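Measured after 24 h chemical treatment of primary human skin fibroblasts, VCAM-1 was detected by ELISA and concentration-response analysed in both directions versus DMSO vehicle.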

Read-out in assay [7]: Plasminogen activator inhibitor-1 (PAI1), SERPINE1 (gene 5054)
The experiment in a line: BSK_hDFCGF_PAI1: BioMAP Diversity Plus: hDFCGF Assay for Plasminogen activator inhibitor-1 (PAI1) Biomarker Activity (AID 2283066). The conditions noted are these: primary human foreskin fibroblasts; actives raise or lower the signal. An outline of the steps:
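Human foreskin fibroblasts in the hDFCGF system were dosed with compound for 24 h; PAI-1 was quantified by ELISA. Bidirectional curve fitting used DMSO as negative control and baseline.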

Read-out in assay [8]: Intercellular Adhesion Molecule 1 (ICAM1), ICAM1 (gene 3383)
The assay can be described thus: BSK_KF3CT_ICAM1: BioMAP Diversity Plus: KF3CT Assay for Intercellular Adhesion Molecule 1 (ICAM1) Biomarker Activity (AID 2283067). The conditions noted are these: primary human keratinocytes with fibroblasts; actives raise or lower the signal. In outline: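 Bidirectional curve fitting against a DMSO baseline was applied to ICAM-1 ELISA signal from primary human skin co-cultures harvested 24 h after treatment, with SRB staining of parallel wells for overt cytotoxicity.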

Read-out in assay [9]: Interferon-gamma inducible Protein 10 (IP10), CXCL10 (gene 3627)
The experiment in a line: BSK_KF3CT_IP10: BioMAP Diversity Plus: KF3CT Assay for Interferon-gamma inducible Protein 10 (IP10) Biomarker Activity (AID 2283068). The conditions noted are these: primary human keratinocytes with fibroblasts; actives raise or lower the signal. In outline:
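KF3CT co-culture (keratinocytes + foreskin fibroblasts), 24 h compound, IP-10 by ELISA; bidirectional fit vs DMSO baseline.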

Assay [10] is described as follows: BSK_KF3CT_SRB: Viability Assessment in the BioMAP Diversity Plus: KF3CT Assay (AID 2283069).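 Note: total protein by sulforhodamine B staining as a cytotoxicity measure; read 24 h after compound addition; fitted for both signal gain and loss against DMSO baseline.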 The conditions noted are these: primary human keratinocytes with fibroblasts. An outline of the steps:
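Human keratinocyte and foreskin fibroblast co-culture exposed to chemical for 24 h. Total protein measured in parallel cultures by 0.1% sulforhodamine B staining after 10% TCA fixation, read at 560 nm; bidirectional fit relative to DMSO.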

Several values for one entry are separate records, joined by “and”; a condition that tells them apart may be missing. Identical values can stand only once. The source holds several records for some structures; these can differ, active in one and inactive in another. Activity calls are given as the source filed them. Rule for the calls: active = hit-call score of the fitted dose curve at least 0.9, where 1 is the maximum; inactive = score below 0.9.

Usually AC50 stands for the concentration at which the activity in the assay is half-maximal. For the compound `C=C(C)C(=O)OCC(F)(F)C(F)(F)C(F)(F)C(F)(F)C(F)(F)C(F)(F)C(F)(F)F`, the result in [1], in assay [2], in assay [3], in assay [4], in [5] and in assay [6] was inactive. In addition, the outcome in [7], in assay [8], in [9] and in [10] was inactive. Moreover, the AC50 in [2] was 1.4 µM (active).
For the compound `CCc1ccc(C(c2ccc(CC)cc2)C(Cl)Cl)cc1`, the AC50 in assay [1] was 26 µM (active); in assay [2] it was 13.8 µM (active); in assay [3], 20 µM (active); in [4] it was 31.8 µM (active); in assay [5] it was 30.1 µM (active); in [6] it was 14.2 µM (active). Besides, the AC50 in [7] is 12.3 µM (active); in assay [9], 13.6 µM (active); in assay [10], 29.2 µM (active). In assay [8], the outcome was inactive.
Consider `O=C(O)C(F)(F)C(F)(F)C(F)(F)C(F)(F)F`, for which the result in assay [1], in assay [2], in [3], in assay [4], in [5] and in [6] was inactive. The outcome in assay [7], in assay [8], in assay [9] and in assay [10] was inactive.
Turning to `O=C(O)C(F)(F)C(F)(F)C(F)(F)C(F)(F)C(F)(F)C(F)(F)C(F)(F)C(F)(F)C(F)(F)C(F)(F)C(F)(F)C(F)(F)F`, the AC50 in [1] is 6.46 µM (active); in assay [2] it was 6.27 µM (active); in assay [4] it was 2.35 µM (active) and 1.17 µM (active); in [5], 1.6 µM (active); in [6] it was 4.75 µM (active) and 1.14 µM (active); in assay [9], 22.5 µM (active). Moreover, the result in [1], in assay [2], in assay [3], in assay [5], in assay [7] and in assay [8] was inactive. Also, the outcome in assay [9] and in assay [10] was inactive.
For the compound `CC(=O)Nc1ccc(N=Nc2cc(C)ccc2O)cc1`, the AC50 is 30.8 µM (active) in assay [1]; 33.8 µM (active) in assay [4]; 31 µM (active) in assay [5]; 30.2 µM (active) in assay [6]; 20 µM (active) in assay [8]; 34 µM (active) in assay [9]. In addition, the result in assay [2], in [3], in [7] and in assay [10] was inactive.
`CCCCC(CC)COP(=O)(O)OCC(CC)CCCC` (stereo unspecified): the AC50 in [1] is 33.9 µM (active) and 31.3 µM (active); in assay [2], 30.6 µM (active) and 29.9 µM (active); in assay [3], 30.8 µM (active); in assay [4], 31.6 µM (active); in [5], 12 µM (active) and 13.7 µM (active); in assay [6] it was 37.6 µM (active) and 32 µM (active). The AC50 in [7] was 27.5 µM (active) and 33.5 µM (active); in assay [9] it was 26.5 µM (active) and 27.2 µM (active). Further, the outcome in assay [3], in assay [4], in [8] and in assay [10] was inactive.
Regarding `FC(F)(F)C(F)(F)C(F)(F)C(F)(F)CCI`, the result in assay [1], in [2], in assay [3], in assay [4], in assay [5] and in [6] was inactive. For the same compound, the outcome in [7], in assay [8], in assay [9] and in [10] was inactive. Further, the AC50 in assay [4] is 49.3 µM (active).
With `FC(F)(F)C(F)(F)C(F)(F)C(F)(F)C(F)(F)C(F)(F)C(F)(F)I`, the result in assay [1], in [2], in assay [3], in [4], in assay [5] and in assay [6] was inactive. Further, the outcome in [7], in [8], in assay [9] and in [10] was inactive.
With `C=CC(F)(F)C(F)(F)C(F)(F)C(F)(F)C(F)(F)C(F)(F)C(F)(F)C(F)(F)C=C`, the result in [1], in assay [2], in assay [3], in assay [4], in assay [5] and in [6] was inactive. Further, the outcome in assay [7], in assay [8], in [9] and in [10] was inactive. Moreover, the AC50 in assay [2] was 3.33 µM (active).
In the case of `O=C(O)C=C(C(F)(F)F)C(F)(F)F`, the result in [1], in assay [2], in [3], in assay [4], in assay [5] and in assay [7] was inactive. Also, the result in [8], in assay [9] and in [10] was inactive. The AC50 in assay [3] is 0.967 µM (active); in assay [6], 13.1 µM (active) and 22.2 µM (active); in assay [7], 22.6 µM (active).
In the case of `FC(F)(F)C(F)(F)C(F)(F)C(F)(F)C(F)(F)CCI`, the AC50 was 23.4 µM (active) in assay [1]; 30 µM (active) in assay [4]; 8.91 µM (active) in assay [5]; 38.6 µM (active) and 32.6 µM (active) in assay [6]. In addition, the result in assay [1], in [2], in [3], in [4], in assay [5] and in assay [7] was inactive. For the same compound, the result in assay [8], in [9] and in assay [10] was inactive.
Regarding `FC(F)(F)C(F)(F)C(F)(F)C(F)(F)C(F)(F)C(F)(F)C(F)(F)C(F)(F)F`, the result in [1], in assay [2], in assay [3], in [4], in assay [5] and in assay [6] was inactive. Also, the outcome in assay [7], in [8], in [9] and in [10] was inactive.
`FC(F)(F)C(F)(F)C(F)(F)CI`: the result in assay [1], in assay [2], in assay [3], in [4], in assay [5] and in assay [6] was inactive. In addition, the result in [7], in assay [8], in assay [9] and in assay [10] was inactive.
Regarding `O=C(O)C(F)(F)C(F)(F)C(F)(F)C(F)(F)C(F)(F)C(F)(F)C(F)(F)C(F)(F)Cl`, the AC50 is 30 µM (active) and 46.9 µM (active) in assay [1]; 47.7 µM (active) and 49.2 µM (active) in [2]; 30 µM (active) in assay [3]; 21.4 µM (active) and 34.1 µM (active) in assay [4]; 1.31 µM (active) and 12.3 µM (active) in [5]; 46.8 µM (active) and 30 µM (active) in assay [6]. In addition, the half-maximal activity concentration (AC50) was 47.7 µM (active) and 46.5 µM (active) in assay [7]; 32 µM (active) and 25.1 µM (active) in assay [8]; 45 µM (active) and 45.9 µM (active) in assay [9]; 41.7 µM (active) and 49.7 µM (active) in assay [10]. Moreover, in assay [3], the result was inactive.
As for `O=S(=O)(OCC(F)F)C(F)(F)F`, the result in assay [1], in assay [2], in [3], in [4], in assay [5] and in [6] was inactive. For the same compound, the result in assay [7], in assay [8], in [9] and in assay [10] was inactive. The AC50 in [7] was 1.42 µM (active).
In the case of `Cc1ccc(S(=O)(=O)OCC(F)(F)C(F)(F)C(F)(F)C(F)(F)C(F)(F)C(F)F)cc1`, the outcome in assay [1], in assay [2], in assay [3], in assay [4], in assay [5] and in [6] was inactive. Besides, the result in assay [7], in assay [8], in assay [9] and in assay [10] was inactive.

These data come from PubChem BioAssay (EPA / NIEHS).
